Inconclusive results are not listed. Calls of active or inactive are those of the source. The call rests on the fitted dose curve; in most records, active means well fitted cell-killing curve with a large enough effect; inconclusive means small, poorly fitted or top-dose-only effect, or effect the other way; inactive means no such curve, though single readings can be large or run the other way.
Potency means the concentration at half of the fitted maximal effect.

A short description of this experiment: Quantitative High-Throughput drug screen in 47 multiple myeloma cell lines against the NCATS MIPE library collection: KMS26_JCRB cell viability assay (AID 1918975). Further: nearly all actives have a fitted effect of over 45% in size. The following applies: KMS26 myeloma cells viability, CellTiter-Glo ATP, 48 h; series mostly up to 45.8 µM. The text has this: PI: Beverly A. Mock Ph.D.
Laboratory of Cancer Biology and Genetics,
Center for Cancer Research, National Cancer Institute,
National Institute of Health, Bethesda, Maryland
Drug resistance and disease progression are common in multiple myeloma (MM) patients, underscoring the need for new therapeutic combinations. […] We hypothesized that effective combinations would reduce MYC expression and enhance p16 activity. […] These preclinical data identify potentially useful drug combinations for evaluation in drug-resistant MM and reveal potential mechanisms of combined drug sensitivity.
Described herein is the primary MIPE qHTS used to cherrypick compounds. Validated compounds were then further tested for potential synergistic activiy.
[1] Peat TJ, Gaikwad SM, Dubois W, Gyabaah-Kessie N, Zhang S, Gorjifard S, Phyo Z, Andres M, Hughitt VK, Simpson RM, Miller MA, Girvin AT, Taylor A, Williams D, D'Antonio N, Zhang Y, Rajagopalan A, Flietner E, Wilson K, Zhang X, Shinn P, Klumpp-Thomas C, McKnight C, Itkin Z, Chen L, Kazandijian D, Zhang J, Michalowski AM, Simmons JK, Keats J, Thomas CJ, Mock BA. Drug combinations identified by high-throughput screening promote cell cycle transition and upregulate Smad pathways in myeloma. Cancer Lett. 2023 Aug 1;568:216284. doi: 10.1016/j.canlet.2023.216284. Epub 2023 Jun 24. PMID: 37356470; PMCID: PMC10408729.
SEQUENCE No. (e.g., 1, 2, 3, etc.); […] (e.g., Cells, Incubation, Reagent, etc.); VALUE and DESCRIPTION.
1; Cells; 5 uL; white, solid bottom 1536-well Greiner assay plate.
2; Compounds; 23 nL; Kalypsis pin tool (Wako USA) equipped with a 1536-well pin head to transfer to the assay plates.
3; Incubation; 48 hours; 37C incubation.
4; Reagent;5uL; CellTiter Glo (Promega).
5; Detector; 425V; Luminescence; Viewlux PerkinElmer.
NOTES (numbers refer to Sequence numbers above)
1. The cell-based screening methods employed in this study were like those previously published. Briefly, the corresponding myeloma cell lines were screened in 1,536-well plates with 500 cells, 5-uL per well for inhibition of cell viability (assessed by measuring ATP levels with CellTiterGlo).
2. NCATS MIPE 4.0 library of approved and investigational drugs were added using the Kalypsis pin tool. Wells treated with DMSO only for 100% viability and media only wells for 0% viability were used as controls.
3. The assay plates were covered and incubated for 48 hours in a 37C, 5% CO2 incubator with controlled humidity.
4. After 48 hours, CellTilter-GloTM luminescent substrate mix (Promega) reagent was added to the assay plate and plates we incubated for 5 min at room temperature.
5. Signal was measured as median relative luminescence units on a ViewLux (PerkinElmer) multiplate reader.
[1] Heske CM, Davis MI, Baumgart JT, Wilson K, Gormally MV, Chen L, Zhang X, Ceribelli M, Duveau DY, Guha R, Ferrer M, Arnaldez FI, Ji J, Tran HL, Zhang Y, Mendoza A, Helman LJ, Thomas CJ. Matrix Screen Identifies Synergistic Combination of PARP Inhibitors and Nicotinamide Phosphoribosyltransferase (NAMPT) Inhibitors in Ewing Sarcoma. Clin Cancer Res. 2017 Dec 1;23(23):7301-7311. doi: 10.1158/1078-0432.CCR-17-1121. Epub 2017 Sep 12. PMID: 28899971; PMCID: PMC6636827.
`CN1CCN(c2cccc(Nc3nc4c(-c5ccc(S(C)(=O)=O)cc5)cccn4n3)c2)CC1`: the Potency was 20.9 µM (active).
For `C[C@@H]1[C@H](C)CC[C@]2(C(=O)O)CC[C@]3(C)C(=CC[C@@H]4[C@@]5(C)CC[C@H](O)C(C)(C)[C@H]5CC[C@]43C)[C@@H]12` the value was 19.1 µM (active); for `COc1ccc(-c2ccc3ncc4c(c3c2)n(-c2ccc(N3CCNCC3)c(C(F)(F)F)c2)c(=O)n4C)cn1`, 0.0083 µM (active).
For `C[C@@]1(C(=O)Nc2ccc(F)nc2)CCCN1c1nc(Nc2cc(C3CC3)[nH]n2)c2cccn2n1` the value was 0.0066 µM (active); for `CCC(=O)N1CCN(c2ccc(-n3c(=O)ccc4cnc5ccc(-c6cnc7ccccc7c6)cc5c43)cc2C(F)(F)F)CC1`, 0.0743 µM (active).
With `N#CC(=C1Nc2ccccc2S1)c1ccnc(OCc2ccc(CN3CCOCC3)cc2)n1`, the Potency was 20.9 µM (active).
In the case of `COc1cc2nccc(Oc3ccc(NC(=O)Nc4cc(C)on4)c(Cl)c3)c2cc1OC`, the Potency was 16.6 µM (active).
For `CCCC1OC2C[C@@H]3[C@H]4CCC5=CC(=O)C=C[C@]5(C)[C@H]4C(O)C[C@]3(C)[C@]2(C(=O)CO)O1` (stereo not given in full) the value was “inactive”; for `O=C(CO)N1CCC(c2[nH]nc(-c3ccc(Cl)cc3)c2-c2ccncn2)CC1`, “inactive”.
For the compound `Cc1ccc(C(=O)N(CCCN)[C@@H](c2nc3cc(Cl)ccc3c(=O)n2Cc2ccccc2)C(C)C)cc1`, the Potency was 23.5 µM (active).
Turning to `COc1nccc(-c2c(-c3ccc(F)cc3)ncn2C2CCC(O)CC2)n1` (stereo not given), the Potency is 6.62 µM (active).
Under `Cc1ccc(C(=O)N(CCCN)[C@@H](c2oc3cc(Cl)ccc3c(=O)c2Cc2ccccc2)C(C)C)cc1` stands 26.4 µM (active); under `CC1CNc2c(cccc2S(=O)(=O)N[C@@H](CCCN=C(N)N)C(=O)N2CC[C@@H](C)C[C@@H]2C(=O)O)C1` (stereo not given in full), “inactive”.
On to `CC(=O)OCC(=O)[C@@]12OC(C)(C)O[C@H]1C[C@H]1[C@@H]3C[C@H](F)C4=CC(=O)C=C[C@]4(C)[C@@]3(F)[C@@H](O)C[C@@]12C`, for which the Potency result is “inactive”.
Consider `Cc1cnc(Nc2cccc(CN3CCOCC3)c2)nc1Nc1cccc(S(=O)(=O)NC(C)(C)C)c1`, for which the Potency is 18.7 µM (active).
For `CN(C)S(=O)(=O)c1ccc2c(c1)C(=Cc1cc3c([nH]1)CCCC3)C(=O)N2`, the Potency is 2.35 µM (active).
For `CC1(COc2ccc3c(c2)ncn3-c2ccc3cccc(N4CCC(N)CC4)c3n2)COC1` the value was 14.8 µM (active); for `O=C(C=Cc1ccc(O)cc1)c1ccc(O)cc1O`, 23.5 µM (active); for `Cc1ccc(NC(=O)Nc2cc(C(F)(F)F)ccc2F)cc1Nc1ccc2c(c1)NC(=O)C2=Cc1ccc[nH]1`, 37.2 µM (active).
Under `CN1C(=O)C[C@H](C(=O)N[C@@H](Cc2cnc[nH]2)C(=O)N2CCC[C@@H]2C(N)=O)NC1=O` stands “inactive”; under `CC(C)N(CCCNC(=O)Nc1ccc(C(C)(C)C)cc1)C[C@H]1O[C@@H](n2cc(Br)c3c(N)ncnc32)[C@H](O)[C@H]1O`, 26.4 µM (active).
As for `O=C1C(c2c(O)[nH]c3ccccc23)=Nc2ccccc21`, the Potency is 2.96 µM (active).
For `CC[C@H](CC#N)OC(=O)N[C@@H](C)c1cccc(NC(=O)Nc2ccc(-c3cnco3)c(OC)c2)c1`, the Potency is 20.9 µM (active).
Under `Oc1cc(O)cc(C=Cc2ccc(O)c(O)c2)c1` stands 23.5 µM (active); under `Cc1cc(OCCCS(C)(=O)=O)cc(C)c1-c1cccc(COc2ccc3c(c2)OC[C@H]3CC(=O)O)c1`, “inactive”; under `COc1cc2c(cc1Cc1cccc(Cl)c1F)c(=O)c(C(=O)O)cn2[C@H](CO)C(C)C`, 20.9 µM (active).
Consider `CC1C(=O)OC2C(O)C34C5CC(C(C)(C)C)C36C(OC(=O)C6O)OC4(C(=O)O5)C12O` (stereo not given), for which the Potency result was “inactive”.
Under `CCN1C[C@H](C)n2c(c(O)c3c(=O)n(Cc4ccc(F)c(Cl)c4)nc(C(=O)NC)c32)C1=O` stands “inactive”.
As for `C[C@@H](O[C@H]1OCCN(Cc2n[nH]c(=O)[nH]2)[C@@H]1c1ccc(F)cc1)c1cc(C(F)(F)F)cc(C(F)(F)F)c1`, the Potency is 18.7 µM (active).
Turning to `CCCCc1ccc(NS(=O)(=O)c2ccc(C)c(C(=O)N3CCN(c4cccc(C)c4C)CC3)c2)cc1`, the Potency is 23.5 µM (active).
Under `CCC(=C(c1ccc(O)cc1)c1ccc(OCCNC)cc1)c1ccccc1` stands 26.4 µM (active).
Under `C[C@]12CC[C@@H]3c4ccc(O)cc4CC[C@H]3[C@H]1[C@@H](O)[C@@H](O)[C@H]2O` stands “inactive”.
In the case of `O=C(O)c1nc(=O)[nH]c(=O)[nH]1`, the Potency entry was “inactive”.
Under `CN1[C@H]2CC[C@H]1CC(OC(=O)c1c[nH]c3ccccc13)C2` (stereo not given in full) stands “inactive”; under `CC(NCCc1ccc(O)cc1)C(O)c1ccc(O)cc1` (stereo not given), “inactive”; under `Cc1cccc(-c2[nH]c(C(C)(C)C)nc2-c2ccc3c(c2)OCO3)n1`, 16.6 µM (active).
As to `Cc1cccc(Nc2nc(N[C@@H]3CCCC[C@H]3N)ncc2C(N)=O)c1`, the Potency was 20.9 µM (active).
Under `COC(=O)[C@H](c1ccccc1Cl)N1CCc2sccc2C1` stands “inactive”; under `Cc1ccc2c(=O)c3cccc(CC(=O)O)c3oc2c1C`, 20.9 µM (active).
On to `C=C1[C@H](n2cnc3c(=O)[nH]c(N)nc32)C[C@H](O)[C@H]1CO`, for which the Potency entry is “inactive”.

Source of the values: PubChem BioAssay (NCATS).
